Among the data in PubChem BioAssay are fold change, cell count and z-score values, retold here.

Structures are written as SMILES. “And” between values parts separate entries of the source, which are not always exact repeats. Equal values may be shown once. The source made the active and inactive calls.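 The calls were made as follows, unless noted: active = compounds whose cell count with miR-34 switched on is under 0.7 times the count with it off; inactive = the rest.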

A short description of assay [1]: sensitizers of A549 cells to miR-34 induction, primary screen, imaging, A549 dox-inducible miR-34, nuclei and caspase counts (AID 1347080). Also: test concentration not given here. The following applies: A549 miR-34 inducible, Hoechst nuclei count, 48 h.
The nature of assay [2]: viability rescue of complex I mutant cybrids, primary screen, cell-based, galactose medium, ATP luminescence (AID 1645843;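 active = z-score of at least 1.8 in each of two replicates, scored against plate mean and spread of sample wells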;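 also: positive z means more ATP and so rescue of galactose-driven cybrid death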). The following applies: complex I mutant cybrid cells, 72 h, stronger effect = higher value.
Setting [3] is: stronger effect = lower value, cell number ratio, induced over uninduced.
Setting [4] is: measured here: relative caspase fold change +Dox/-Dox.
Where [5] appears, read: measured here: total cells with miR-34 induction, stronger effect = lower value.
The mark [6] stands for this setting: measured here: total cells without miR-34 induction.

As to `C=CC1=C(C(=O)O)N2C(=O)C(NC(=O)C(=NOCC(=O)O)c3csc(N)n3)C2SC1` (stereo not given), the values for the fold change in assay [1] (setting [3]) and in assay [1] (setting [4]) were 0.923 (inactive) and 0.894, respectively. The results for the cell count in assay [1] (setting [5]) and in assay [1] (setting [6]) were 8710 and 9440, respectively. In addition, the z-score in assay [2] is 0.065 (inactive).

In the case of `CCC1OC(=O)C(C)C(=O)C(C)C(OC2OC(C)CC(N(C)C)C2O)[C@](C)(OC)CC(C)C(=O)C(C)C2N(CCCCn3cnc(-c4cccnc4)c3)C(=O)O[C@]12C` (stereo not given in full), the fold change in assay [1] (setting [3]) was 0.904 (inactive); in assay [1] (setting [4]), 0.557. The cell count came to 7630 in assay [1] (setting [5]) and 8440 in assay [1] (setting [6]). Moreover, the z-score in assay [2] is 0 (inactive).

For `CCN1CCCC1CNC(=O)c1c(O)c(Cl)cc(Cl)c1OC` (stereo not given), the fold change in assay [1] (setting [3]) is 1.02 (inactive); in assay [1] (setting [4]), 1.39. In addition, the cell count in assay [1] (setting [5]) came to 9680; in assay [1] (setting [6]) it was 9480. For the same compound, the z-score in assay [2] was 0.65 (inactive).

Consider `CC(C)OC(=O)CCCC=CCC1C(O)CC(O)C1CCC(O)CCc1ccccc1` (stereo not given), for which the fold change was 1 (inactive) in assay [1] (setting [3]) and 2.41 in assay [1] (setting [4]). For the same compound, the cell count in assay [1] (setting [5]) and in assay [1] (setting [6]) was 9620 in each case. In addition, the z-score in assay [2] was -1.17 (inactive).

As to `O=C1NC(=O)c2c1c(-c1ccccc1)cc1[nH]c3ccc(O)cc3c21`, the fold change in assay [1] (setting [3]) was 0.992 (inactive) and 1.16 (inactive); in assay [1] (setting [4]), 0.466 and 1.08. Besides, the cell count in assay [1] (setting [5]) is 2060 and 2860; in assay [1] (setting [6]), 2080 and 2470. For the same compound, in assay [2], the z-score was -1.27 (inactive) and -0.655 (inactive).

`C=C1C(=CC=C2CCC[C@@]3(C)C2CCC3C(C)CCCC(C)(C)O)CC(O)CC1O` (stereo not given in full): the fold change in assay [1] (setting [3]) was 0.912 (inactive); in assay [1] (setting [4]) it was 1.66. The cell count in assay [1] (setting [5]) is 9420; in assay [1] (setting [6]), 10300. The z-score in assay [2] is -1.52 (inactive).

With `O=c1cnn(C2OC(CO)C(O)C2O)c(=O)[nH]1` (stereo not given), the results for the fold change in assay [1] (setting [3]) and in assay [1] (setting [4]) were 1.77 (inactive) and 0.641, respectively. The cell count in assay [1] (setting [5]) was 1880; in assay [1] (setting [6]) it was 1060. In assay [2], the z-score was -0.74 (inactive).

In the case of `CC(=O)C1CCC2C3CCC4=CC(=O)CC[C@]4(C)C3CC[C@]12C` (stereo not given in full), the fold change in assay [1] (setting [3]) was 0.861 (inactive); in assay [1] (setting [4]), 1.42. Besides, the cell count was found to be 7200 in assay [1] (setting [5]) and 8360 in assay [1] (setting [6]). Further, the z-score in assay [2] is -0.365 (inactive).

In the case of `O=c1c(OC2OC(CO)C(O)C(O)C2O)c(-c2ccc(O)c(O)c2)oc2cc(O)cc(O)c12` (stereo not given), the fold change was 0.911 (inactive) and 0.974 (inactive) in assay [1] (setting [3]); 0.962 and 2.15 in assay [1] (setting [4]). Besides, the cell count in assay [1] (setting [5]) was 4950 and 10100; in assay [1] (setting [6]), 5430 and 10300. Also, the z-score in assay [2] is -1.74 (inactive) and 0.575 (inactive).

Take `C=CCC1C=C(C)CC(C)CC(OC)C2O[C@@](O)(C(=O)C(=O)N3CCCCC3C(=O)OC(C(C)=CC3CCC(O)C(OC)C3)C(C)C(O)CC1=O)C(C)CC2OC` (stereo not given in full): the results for the fold change in assay [1] (setting [3]) and in assay [1] (setting [4]) were 1.03 (inactive) and 1.03, respectively. The cell count in assay [1] (setting [5]) was 5920; in assay [1] (setting [6]) it was 5760. Besides, in assay [2], the z-score is 0.96 (inactive).

For the compound `CN1CCc2cc(Cl)c(O)cc2C(c2ccccc2)C1` (stereo not given), the fold change in assay [1] (setting [3]) is 0.944 (inactive); in assay [1] (setting [4]), 0.98. Also, the values for the cell count in assay [1] (setting [5]) and in assay [1] (setting [6]) were 8780 and 9300, respectively. For the same compound, the z-score in assay [2] was 0.39 (inactive).

As for `C=CCc1ccccc1OCC(O)CN[C@]1(C)CCC[C@H](C(C)(C)NC(=O)CBr)C1` (stereo not given in full), the fold change was 0.814 (inactive) in assay [1] (setting [3]) and 1.93 in assay [1] (setting [4]). For the same compound, the values for the cell count in assay [1] (setting [5]) and in assay [1] (setting [6]) were 70 and 86, respectively. Moreover, the z-score in assay [2] was -1.52 (inactive).

`CC(=O)OC1CC2CCC3C(CCC4(C)C3CC([N+]3(C)CCCCC3)C4OC(C)=O)C2(C)CC1[N+]1(C)CCCCC1` (stereo not given): the results for the fold change in assay [1] (setting [3]) and in assay [1] (setting [4]) were 0.885 (inactive) and 2.7, respectively. Also, the cell count in assay [1] (setting [5]) is 8890; in assay [1] (setting [6]), 10000. In assay [2], the z-score was 0.825 (inactive).

For the compound `COCc1c(C(C)C)nc(C(C)C)c(C=CC(O)CC(O)CC(=O)O)c1-c1ccc(F)cc1` (stereo not given), the values for the fold change in assay [1] (setting [3]) and in assay [1] (setting [4]) were 1.06 (inactive) and 2.76, respectively. In addition, the cell count in assay [1] (setting [5]) turned out to be 1210; in assay [1] (setting [6]), 1140. The z-score in assay [2] is -1.86 (inactive).

Regarding `CNC(=O)[C@H]1O[C@@H](n2cnc3c(NCc4ccc(I)cc4)nc(Cl)nc32)[C@H](O)[C@@H]1O`, the values for the fold change in assay [1] (setting [3]) and in assay [1] (setting [4]) were 1.02 (inactive) and 1.05, respectively. The cell count in assay [1] (setting [5]) was found to be 5610; in assay [1] (setting [6]), 5510. The z-score in assay [2] was 1.29 (inactive).

For `CC#C[C@]1(O)CCC2C3CCC4=CC(=O)CCC4=C3C(c3ccc(N(C)C)cc3)C[C@@]21C` (stereo not given in full), the results for the fold change in assay [1] (setting [3]) and in assay [1] (setting [4]) were 0.84 (inactive) and 0.861, respectively. The cell count in assay [1] (setting [5]) came to 5600; in assay [1] (setting [6]) it was 6670. Further, the z-score in assay [2] is -0.035 (inactive).

`CC1=C(C(=O)O)N2C(=O)C(NC(=O)C(N)c3ccccc3)C2SC1` (stereo not given): the fold change in assay [1] (setting [3]) was 0.933 (inactive); in assay [1] (setting [4]), 1.4. Moreover, the cell count was determined as 8950 in assay [1] (setting [5]) and 9590 in assay [1] (setting [6]). Moreover, in assay [2], the z-score is 0.52 (inactive).

For the compound `CC1COc2c(C3(N)CC3)c(F)cc3c(=O)c(C(=O)O)cn1c23` (stereo not given), the fold change in assay [1] (setting [3]) is 0.951 (inactive); in assay [1] (setting [4]) it was 1.6. Further, the cell count in assay [1] (setting [5]) stood at 9830; in assay [1] (setting [6]) it was 10300. For the same compound, in assay [2], the z-score is 0.395 (inactive).

On to `[Cl-].[Cl][Pt].[NH2-].[NH2-].c1ccncc1`, for which the figures for the fold change in assay [1] (setting [3]) and in assay [1] (setting [4]) were 0.987 (inactive) and 0.925, respectively. In addition, the values for the cell count in assay [1] (setting [5]) and in assay [1] (setting [6]) were 9550 and 9680, respectively. In assay [2], the z-score was -1 (inactive).

Regarding `COc1cc(CC(CO)C(CO)Cc2ccc(O)c(OC)c2)ccc1O` (stereo not given), the results for the fold change in assay [1] (setting [3]) and in assay [1] (setting [4]) were 1.4 (inactive) and 0.831, respectively. Moreover, the cell count came out at 8290 in assay [1] (setting [5]) and 5940 in assay [1] (setting [6]). In assay [2], the z-score was 0.405 (inactive).

Take `COc1cc(CNC(=O)CCCCC=CC(C)C)ccc1O`: the values for the fold change in assay [1] (setting [3]) and in assay [1] (setting [4]) were 0.954 (inactive) and 2.14, respectively. For the same compound, the values for the cell count in assay [1] (setting [5]) and in assay [1] (setting [6]) were 9660 and 10100, respectively. In addition, the z-score in assay [2] is 0.315 (inactive).
